In PubChem BioAssay AID624417 (National Center for Advancing Translational Sciences (NCATS), 2012):
Among all 410,000 compounds or so, about 6,400 (1.6%) were called active. Roughly 20% stayed inconclusive and do not appear here. The call rests on the fitted dose curve; in most records, active means well fitted inhibition curve with a large enough effect; inconclusive means small, poorly fitted or top-dose-only effect; inactive means no such curve, though single readings can be large or run the other way. The full list was thinned out, with actives kept by preference.

What follows are compounds tested against Glucagon-like peptide 1 receptor (Homo sapiens) (UniProt P43220) (assay: qHTS of GLP-1 Receptor Inverse Agonists (Inhibition Mode)). Conditions: HEK293 GLP-1R CRE-luciferase, luminescence, 24 h, GLP-1R form is constitutively active; series mostly up to 38.3 µM.
Sequence of Glucagon-like peptide 1 receptor (Homo sapiens) (P43220 whole entry, looked up): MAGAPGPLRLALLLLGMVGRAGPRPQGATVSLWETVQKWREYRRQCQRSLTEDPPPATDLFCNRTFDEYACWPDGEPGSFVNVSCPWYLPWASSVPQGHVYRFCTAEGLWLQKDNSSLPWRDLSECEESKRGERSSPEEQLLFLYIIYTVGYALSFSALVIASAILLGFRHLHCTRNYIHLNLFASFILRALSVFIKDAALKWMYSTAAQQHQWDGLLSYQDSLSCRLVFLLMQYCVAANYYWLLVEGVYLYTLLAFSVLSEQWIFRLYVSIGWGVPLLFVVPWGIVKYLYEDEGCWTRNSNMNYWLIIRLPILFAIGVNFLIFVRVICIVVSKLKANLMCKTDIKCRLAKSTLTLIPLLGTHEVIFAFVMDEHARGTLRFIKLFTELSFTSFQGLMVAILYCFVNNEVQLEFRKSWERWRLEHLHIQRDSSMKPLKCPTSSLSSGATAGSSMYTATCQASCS
Outline: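 Stable HEK293 clone (constitutively active GLP-1R + cAMP-response luciferase); 200 cells/uL plated, 12 h pre-culture, compound 24 hr, 37 deg C/5% CO2; detection reagent 12 min RT; luminescence.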
Further: nearly all actives have a fitted effect of over 55% in size.
Potency means the concentration at half of the fitted maximal effect.

Potency, active:
COc1ccc(CN2CCC(C)(Oc3cccc(F)c3)C2)c2ccccc12 (stereo unspecified) 11.2 µM, CCC1=Nc2cc(C(=O)NCCCN3CCOCC3)ccc2Sc2ccc(Br)cc21 11.2 µM, O=C(CCCN1C(=O)/C(=C/c2cccs2)SC1=S)Nc1ccc(O)cc1 5.01 µM, O=C(NC(=S)Nc1ccccc1N1CCCCC1)c1ccc(F)cc1 12.6 µM, Cc1ccc(NS(=O)(=O)c2ccc(C)c(NC(=O)COc3ccc4ccccc4c3)c2)c(C)c1 5.01 µM, Clc1ccc(-c2cc(-c3ccccn3)on2)c(Cl)c1 5.62 µM, CCN(CC)CCCNC(=O)c1c(O)c2cc(F)cc3c2n(c1=O)C(C)CC3 (stereo unspecified) 7.94 µM, CN(Cc1ccccc1F)C(=O)C(Cc1ccccc1)NC(=O)c1ccccc1 (stereo unspecified) 11.2 µM, O=C(CSCc1ccc(Cl)cc1)N1CCN(Cc2ccc3c(c2)OCO3)CC1 10 µM, Nc1nonc1-n1nnc(C(=O)N/N=C/c2c[nH]c3ccccc23)c1-c1ccccc1 12.6 µM, COc1ccccc1-c1sc2ccccc2c1-c1ccc(C(C)=O)cc1 10 µM, Cc1ccc(Nc2ccc3cc(S(=O)(=O)N4CCCCC4)ccc3n2)cc1F 2.82 µM, CC1=NN(C(=O)c2ccc(Br)cc2)C(O)(c2ccccc2)C1 (stereo unspecified) 1.12 µM, Cc1ccc(CN2CCc3nc(N4CCN(C)CC4)ncc3C2)cc1 7.94 µM, OC(COc1ccc(F)cc1Cl)CN1CCc2ccccc2C1 (stereo unspecified) 10 µM, Cc1[nH]c2ccccc2c1C(=O)c1cc([C@H](NC(=O)OC(C)(C)C)C(C)C)sc1N 10 µM, Oc1ccc(-c2nc3ccccc3nc2-c2ccc(O)cc2O)c(O)c1 4.47 µM, Cc1ccc(-c2noc(CC(c3ccccc3)c3ccccc3)n2)cc1 5.62 µM, COc1cccc(-c2nc(CS(=O)(=O)CC(=O)N3CCN(c4cc(C)ccc4C)CC3)c(C)o2)c1 7.94 µM, Cc1ccc(-c2noc(CCC(=O)Nc3ccccc3N3CCN(C)CC3)n2)cc1 11.2 µM, O=C1[C@H]2[C@@H](c3ccc(C(F)(F)F)cc3)N[C@]3(CCCN(Cc4ccc(Cl)cc4)C3=O)[C@H]2C(=O)N1Cc1ccccc1 4.47 µM

Potency, inactive:
CCN1C(=O)[C@H]2[C@@H](c3ccc(C)cc3)N3C(=O)N(c4cccc(Br)c4)C(=O)[C@@]3(CC)[C@H]2C1=O, CCOC(=O)c1cc(-c2sc(NC(=O)c3ccccc3)nc2C)n(CCO)n1, Cc1ccccc1NC(=O)CSc1nc2ccc(Nc3nc(N4CCOCC4)nc(N4CCOCC4)n3)cc2s1, CCSc1ncc(Cl)c(C(=O)Nc2c(C(=O)c3ccccc3)oc3ccccc23)n1, Cc1nc(SCc2ccc(F)cc2)c([N+](=O)[O-])[nH]1, Oc1c(Br)cccc1/C=N/Nc1c(F)c(F)c(F)c(F)c1F, Cc1ccc2cccc([N+](=O)[O-])c2n1, CCCCN1CC(N2CCN(Cc3cccc(C)c3)CC2)CS1(=O)=O (stereo unspecified), CCOC(=O)c1cc2cc(OC)ccc2n1C1CCN(C)CC1, Cc1ccc(C(=O)NNC(=O)CSc2nnc3ccccn23)cc1, Cc1ccc(C(=O)OCC(=O)NC2CCCCCCC2)cc1C, CCCC/C=C/c1cccc2nncn12, COC(=O)c1ccc2nc(-c3ccc(F)cc3)c(Cc3ccc(C)cc3)n2c1, CCc1nc2c(OCCc3cccc(OC)c3)cccn2c1N(C)C(=O)c1ccc(C)cc1, Cc1ccc2nc(N(CCN(C)C)C(=O)C3=COCCO3)sc2c1, C[C@H](NC(=O)CC[C@H]1O[C@@H](n2ccc(=O)[nH]c2=O)[C@H](O)[C@@H]1O)c1cccc2ccccc12, Cc1ccc(C)c(NC(=S)NNC(=O)c2csc(C)c2)c1, COc1ccc(NS(=O)(=O)c2cccc(C(=O)NCCc3ccc(S(N)(=O)=O)cc3)c2)cc1, COc1ccc(C(O)c2nc(-c3ccc4c(c3)OCO4)cs2)cc1 (stereo unspecified), CNS(=O)(=O)c1cccc(C(=O)NCC2CCCCC2)c1, CC1(C(=O)NCc2ccc3c(c2)OCO3)CCN1C(=O)Cc1cccs1 (stereo unspecified), COc1ccccc1N1CCN(Cc2ccc(OC)c3ccccc23)CC1, CN1OC[C@@H]2CN(S(=O)(=O)c3cccc(C(F)(F)F)c3)[C@H](c3ccc(-c4cc5ccccc5o4)cc3)C[C@@H]21, CC(C)Cn1cc(-c2cncc3nccn23)cn1, Nc1ncnc2c1ncn2[C@@H]1O[C@H](C(=O)NCC(F)(F)F)[C@@H](O)[C@H]1O, CCOC(=O)[C@]12CCCC=C1N(CCC1=CCCCC1)C(=O)[C@H](CC(=O)N1CCOCC1)C2, N#C/C(=C(/O)Cc1cccc2ccccc12)c1nc2ccccc2s1, COc1cccc(NC(=O)N2CCCC2C(=O)NC2CCCCC2)c1 (stereo unspecified), COc1ccc(C(C)(C)C)cc1NC(=O)CN(C)C1=NS(=O)(=O)c2ccccc21, O=C(Nc1cc(F)ccc1F)c1ccc2c(=O)n3c(nc2c1)CCC3, CC(=O)Nc1ccc(SCC(=O)NC(=O)c2ccc(Cl)cc2)cc1, COC(=O)c1ccc2nc(-c3cccc(Br)c3)c(Cc3ccccc3C(F)(F)F)n2c1, CCCCn1c(CCCNC(=O)CC)nc2ccccc21, COc1ccc(C(CNC(=O)COc2ccc([N+](=O)[O-])cc2)N2CCCCC2)cc1 (stereo unspecified), COCCN(CCOC)S(=O)(=O)c1ccc(/C(O)=C(\C#N)c2nc3ccccc3[nH]2)cc1, S=C(Nc1ccc(Cl)cc1Cl)N1CCCC1, COc1ccc(CCNC(=O)CN(c2ccccc2)S(=O)(=O)c2ccccc2)cc1, CCOc1ccccc1NC(=O)CCS(=O)(=O)c1cccc2nsnc12, CC(C)n1c(SCC(=O)Nc2ccccc2N2CCCCC2)nc2c1c(=O)n(C)c(=O)n2C, CCOc1ccc(NC(=O)CSc2c3c(nc4ccccc24)CCCC3)cc1, COc1ccc(S(=O)(=O)N[C@@H]2C=C[C@@H](CC(=O)N3CCc4ccccc4C3)O[C@@H]2CO)cc1, Cc1cccc(C)c1NC(=O)CNC(=O)c1ccc(N2CCOCC2)c([N+](=O)[O-])c1, COc1cccc(N(CC(=O)N2CCc3ccccc3C2)S(C)(=O)=O)c1, CCC(Oc1ccccc1)C(=O)OCC(=O)Nc1c(C)nn(-c2ccccc2)c1C (stereo unspecified), Cc1ccc(C)c(NS(=O)(=O)c2ccc(OCC(=O)NCc3cccnc3)cc2)c1, OCC1OC(n2cnc3c(N4CCCC4)ncnc32)C(O)C1O (stereo unspecified), Cc1ccc(S(=O)(=O)NCCC(=O)Nc2cccc(S(N)(=O)=O)c2)cc1C, COc1ccc(NS(=O)(=O)c2cc(NC(=O)/C=C/c3cc(OC)c(OC)c(OC)c3)ccc2N2CCCCC2)cc1, Cc1ccc(F)c(S(=O)(=O)NC(=O)C2(C)CCN2C(=O)CCc2cccs2)c1 (stereo unspecified), CCc1ccc([C@@H]2CC(=O)[C@@H]3CN(S(=O)(=O)c4ccc(C)cc4)[C@H](c4ccc(Cl)cc4)C[C@@H]3N2S(=O)(=O)c2ccc(C)cc2)cc1, COc1cc(Cl)c(C)cc1NC(=O)CSc1nnc(-c2ccco2)n1CC(C)C, O=C(OCc1ccccc1)N1CCC2CC1c1cc(N3CCN(S(=O)(=O)c4cc(Cl)cc(Cl)c4)CC3)ccc12 (stereo unspecified), O=[N+]([O-])c1ccc(C(S(=O)(=O)Cc2ccccc2)S(=O)(=O)Cc2ccccc2)cc1, CC1(C(=O)O)CCN1C(=O)/C=C/c1ccccc1 (stereo unspecified), Cc1ccc(N(Cc2ccc(C(=O)Nc3ccccc3C(=O)NCc3ccco3)cc2)S(C)(=O)=O)cc1C, Cc1cc(C(=O)NNC(=O)c2ccccc2O)c(C)o1, CS(=O)(=O)N(CC(=O)N1CCc2ccccc2C1)c1ccc(Br)cc1, CC1=NN(C(=O)c2ccccc2Br)C(O)(c2cccnc2)C1 (stereo unspecified), O=C(NCCO)c1cccc(-c2cccc3nccn23)c1, C[C@@H]1CN([C@H](C)CO)C(=O)CCCn2nncc2CO[C@@H]1CN(C)S(=O)(=O)c1cccc(C#N)c1, CC(C)c1cc(C(=O)O)n[nH]1, O=C(C(=O)N1CCC(c2ccccc2)CC1)c1ccccc1, COc1cc(SC)ccc1C(=O)NCCOc1ccccc1Cl, CC1(C(=O)NS(=O)(=O)c2ccc(C#N)cc2)CCN1C(=O)CC1CCCC1 (stereo unspecified), CCOc1ccc(NC(=O)c2nc(SCC)ncc2Cl)cc1, CCCCc1ccc(S(=O)(=O)NC(=O)C2(C)CCN2C(=O)c2ccccc2)cc1 (stereo unspecified), O=C1C(Sc2cccc(F)c2)=C[C@@]2(O)CC[C@@H](O)[C@]1(Sc1cccc(F)c1)[C@H]2O, C/C(COc1ccccc1)=N\NC(=O)c1nnn(-c2nonc2N)c1-c1ccc(C)cc1, COC(=O)C(Cc1c[nH]c2ccccc12)NC(=O)CCNC(=O)c1ccco1 (stereo unspecified), Cc1nc2nc3c(cn2n1)C(=O)CC(c1ccccc1)C3 (stereo unspecified)
